# Assay results taken from PubChem BioAssay AID602143 (Vanderbilt Specialized Chemistry Center, 2011).
# The source made the active and inactive calls. Cut-off read from the data, not from the text of the source: active = remaining activity below about 50%; inactive = the rest.
# Molecular target: Phospholipase D2 (Homo sapiens) (UniProt O14939)
# Experiment: cellular phospholipase D2 activity inhibition – cell-based, HEK293, single concentration (AID 602143);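 note: tested at 200 nM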
# Conditions: HEK293 cellular PLD2 activity, percent of control; hits give low values
# Chain of Phospholipase D2 (Homo sapiens) (O14939 whole entry, looked up): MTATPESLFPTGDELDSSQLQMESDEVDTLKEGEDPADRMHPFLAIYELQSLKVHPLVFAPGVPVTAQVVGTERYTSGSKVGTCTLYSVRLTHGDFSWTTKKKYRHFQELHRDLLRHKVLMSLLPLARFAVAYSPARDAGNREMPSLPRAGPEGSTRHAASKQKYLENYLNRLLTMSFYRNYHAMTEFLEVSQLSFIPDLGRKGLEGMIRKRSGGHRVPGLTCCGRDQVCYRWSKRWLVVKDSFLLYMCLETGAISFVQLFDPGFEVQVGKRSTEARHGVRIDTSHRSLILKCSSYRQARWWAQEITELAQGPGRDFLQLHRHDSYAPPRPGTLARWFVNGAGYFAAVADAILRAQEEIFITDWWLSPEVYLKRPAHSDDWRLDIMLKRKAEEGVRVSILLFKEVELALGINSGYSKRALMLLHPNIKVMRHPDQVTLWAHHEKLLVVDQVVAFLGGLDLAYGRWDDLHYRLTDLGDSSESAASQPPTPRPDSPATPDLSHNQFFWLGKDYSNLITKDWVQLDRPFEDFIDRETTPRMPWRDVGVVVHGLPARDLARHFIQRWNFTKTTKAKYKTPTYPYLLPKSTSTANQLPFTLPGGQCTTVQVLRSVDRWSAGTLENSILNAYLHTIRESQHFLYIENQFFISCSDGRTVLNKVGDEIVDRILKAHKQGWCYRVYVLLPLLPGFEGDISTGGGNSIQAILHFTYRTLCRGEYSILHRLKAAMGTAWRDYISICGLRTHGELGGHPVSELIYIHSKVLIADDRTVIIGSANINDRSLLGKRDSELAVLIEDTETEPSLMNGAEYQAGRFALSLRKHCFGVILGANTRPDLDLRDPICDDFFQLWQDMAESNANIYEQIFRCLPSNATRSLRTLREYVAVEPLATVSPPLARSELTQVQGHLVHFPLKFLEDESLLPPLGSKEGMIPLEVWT
# Chain of Phospholipase D2 (Homo sapiens) (O14939 whole entry, looked up): as above
row,SMILES,remaining activity
1,O=c1[nH]c2ccccc2n1C1CCN(CCNS(=O)(=O)c2ccc([N+](=O)[O-])cc2)CC1,80.3% (inactive)
2,O=C(NCCN1CCC(n2c(=O)[nH]c3ccccc32)CC1)Nc1cccc(F)c1,87.9% (inactive)
3,O=C(NCCN1CCC(c2nc3ccccc3[nH]2)CC1)C1CC1c1ccccc1 (centres undefined),95.6% (inactive)
4,C[C@@H](CN1CCC(n2c(=O)[nH]c3ccc(F)cc32)CC1)NC(=O)c1ccc(Cl)cc1,68.3% (inactive)
